From PubChem BioAssay (Tox21) come the findings set out here.

Values joined by “and” are separate entries in the source; they are usually repeats but may differ in a detail not shown here. Equal values may be shown once. Inconclusive results are not listed. The source holds several records for some structures; these can differ, active in one and inactive in another. Active and inactive are the calls of the source. Unless noted, calls follow the shape of the dose curve; as a rule, active = well fitted curve in the direction sought with a large enough effect in the repeat runs; inconclusive = weak or mixed curves; inactive = no such curve, though single readings can be large; an effect the other way counts as inactive or inconclusive.

For test [1], the target named is Retinoic acid receptor RXR-alpha (Homo sapiens) (UniProt P19793). Kind of test: qHTS assay to identify small molecule agonists of the RXR signaling pathway (AID 1159527; calls by dose curve; also: nearly all actives have a fitted effect of over 35% in size; also: potency is read from the fitted curve at half-maximal effect). Summed up: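 16 hr incubation of compound-treated RXR-alpha-UAS-bla HEK 293T cells (2% charcoal-stripped FBS, 37 C) preceded a 2 hr room-temperature LiveBLAzer FRET substrate step and blue/green fluorescence measurement.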
Sequence of Retinoic acid receptor RXR-alpha (Homo sapiens) (P19793 whole entry, looked up): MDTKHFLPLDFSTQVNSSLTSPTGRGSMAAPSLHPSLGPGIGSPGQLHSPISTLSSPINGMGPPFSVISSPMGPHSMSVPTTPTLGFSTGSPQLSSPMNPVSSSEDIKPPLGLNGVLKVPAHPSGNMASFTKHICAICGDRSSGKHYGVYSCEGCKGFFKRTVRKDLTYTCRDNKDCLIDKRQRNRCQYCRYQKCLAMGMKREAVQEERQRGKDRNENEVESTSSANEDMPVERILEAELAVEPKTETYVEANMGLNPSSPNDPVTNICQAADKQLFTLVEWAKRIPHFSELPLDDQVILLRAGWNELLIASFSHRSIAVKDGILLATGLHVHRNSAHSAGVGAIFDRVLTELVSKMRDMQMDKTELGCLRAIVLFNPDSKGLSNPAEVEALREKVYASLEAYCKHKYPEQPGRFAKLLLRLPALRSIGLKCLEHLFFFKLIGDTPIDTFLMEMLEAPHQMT

Test [2] is described as follows: qHTS assay to identify small molecule agonists of the RXR signaling pathway - cell viability counter screen (AID 1159529).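 Also: HEK 293T cells carrying an RXR-alpha UAS beta-lactamase reporter; series mostly up to about 77 µM; nearly all actives have a fitted effect of over 50% in size.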 Summed up:
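In this parallel viability measure, GeneBLAzer RXR-alpha HEK 293T cells (2% charcoal-stripped FBS) were given a 5 hr preincubation, treated with compounds 16 hr at 37 C, and read by CellTiter-Glo luminescence.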
On the technique in general: In qHTS, concentration-response curves come from the screen itself.

Test [3] can be described thus: qHTS assay to identify small molecule antagonists of the retinoid acid receptor (RAR) signaling pathway - cell viability counter screen (AID 1159551). Also: nearly all actives have a fitted effect of over 35% in size. The gist of the method: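 Cytotoxicity counter screen in C3RL4 cells: 6 h compound exposure with 1 uM retinol (final), viability from cellular ATP by luminescence.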
Test [4] can be described thus: qHTS assay to identify small molecule antagonists of the retinoic acid receptor (RAR) signaling pathway (AID 1159552; also: nearly all actives have a fitted effect of over 50% in size; also: potency is read from the fitted curve at half-maximal effect). The gist of the method:
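C3RL4 RARE-luc cells, overnight plating; retinol 1 uM final added right after compound; 6 hr 37 C; luciferase read at 30 min RT.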

Test [5] can be described thus: qHTS assay to identify small molecule agonists of the retinoic acid receptor (RAR) signaling pathway (AID 1159553). Also: potency is read from the fitted curve at half-maximal effect. The gist of the method: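 Agonist activity was scored in C3RL4 cells bearing a retinoic acid response element luciferase construct. Cells were treated with compounds for 6 hr at 37 C, and luciferase signal was measured as luminescence.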
Test [6] concerns the target Luciferin 4-monooxygenase (Photinus pyralis) (UniProt P08659). Kind of test: qHTS assay to identify small molecule inhibitors of firefly luciferase (AID 1224835). Also: nearly all actives have a fitted effect of over 25% in size. Also: potency is read from the fitted curve at half-maximal effect. Summed up:
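Biochemical qHTS: compounds run as interplate titrations against purified firefly enzyme, with D-luciferin and ATP each at its KM concentration. Light output recorded by CCD imaging.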

The nature of test [7]: qHTS assay to identify small molecule agonists of the constitutive androstane receptor (CAR) signaling pathway - cell viability counter screen (AID 1224836). Also: series mostly up to about 92 µM; nearly all actives have a fitted effect of over 45% in size. The gist of the method: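 Using CellTiter-Fluor, viability of HepG2 cells harbouring hCAR and CYP2B6-2.2kb was measured following 23 h incubation with a 15-concentration compound series plus PK11195 (0.75 uM final).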

A short description of test [8]: qHTS assay to identify small molecule antagonists of the constitutive androstane receptor (CAR) signaling pathway - cell viability counter screen (AID 1224837). Also: series mostly up to about 92 µM; nearly all actives have a fitted effect of over 45% in size. The gist of the method: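 Multiplexed cytotoxicity read-out for the CAR antagonist screen: double-stable HepG2-CYP2B6-hCAR cells co-treated with 50 nM CITCO (final) and compound over 15 concentrations, incubated 23 hr, then assessed by CellTiter-Fluor fluorescence.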

Test [9] is described as follows: qHTS assay to identify small molecule antagonists of the estrogen related receptor (ERR) signaling pathway from Tox21 library - cell viability counter screen (AID 1224834). Also: nearly all actives have a fitted effect of over 30% in size. Also: potency is read from the fitted curve at half-maximal effect. Summed up:
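Cytotoxicity of test substances is gauged in the same ERR cells used for the antagonist screen, after 17.5 h of compound treatment at 37 C, by CellTiter-Fluor fluorescence measured after 30 min.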

The nature of test [10]: qHTS assay to identify small molecule antagonists of the estrogen related receptor signaling pathway with the pleiotropic PPARgamma coactivator (PGC) cell viability counter screen (AID 1224822; also: series mostly up to about 46 µM). Summed up: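 Seed PGC/ERR cells (2,000/well); incubate 6 h at 37 C/5% CO2; pin-transfer compounds in DMSO; incubate 17.5 h at 37 C; add CellTiter-Fluor; after 30 min read fluorescence.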

Sequence of Luciferin 4-monooxygenase (Photinus pyralis) (P08659 whole entry, looked up): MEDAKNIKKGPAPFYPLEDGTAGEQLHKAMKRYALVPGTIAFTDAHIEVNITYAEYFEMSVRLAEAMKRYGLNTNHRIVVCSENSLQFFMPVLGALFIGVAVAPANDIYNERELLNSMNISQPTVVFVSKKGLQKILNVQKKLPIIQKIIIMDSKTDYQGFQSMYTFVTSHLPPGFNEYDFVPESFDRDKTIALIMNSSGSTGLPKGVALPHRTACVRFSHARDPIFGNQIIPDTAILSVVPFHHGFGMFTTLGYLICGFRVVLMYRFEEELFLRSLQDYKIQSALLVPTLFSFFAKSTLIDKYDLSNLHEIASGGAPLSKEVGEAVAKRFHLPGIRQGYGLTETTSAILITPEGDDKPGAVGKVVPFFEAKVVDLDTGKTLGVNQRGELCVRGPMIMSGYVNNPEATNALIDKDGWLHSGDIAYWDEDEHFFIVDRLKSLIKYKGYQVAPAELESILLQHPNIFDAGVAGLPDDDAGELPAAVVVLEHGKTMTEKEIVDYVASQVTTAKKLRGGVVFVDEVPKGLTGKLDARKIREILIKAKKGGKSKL

As for `O=P(OC(CCl)CCl)(OC(CCl)CCl)OC(CCl)CCl`, the Potency result in test [1], in [2], in [5], in [6], in test [7] and in [8] was “inactive” in each case. In addition, the call in [3] was inactive. In test [4], the Potency entry was “inactive and 27.3 µM (active)”.

As to `COCCCOc1ccnc(CS(=O)c2nc3ccccc3[nH]2)c1C` (configuration not stated), the Potency result in test [1], in test [2], in test [4], in test [9], in test [7] and in [8] was “inactive” each time. Moreover, the result in test [3] was inactive. Besides, the Potency in test [5] was 3.84 µM (active).

Consider `Cc1ccc2oc(=O)ccc2c1`, for which the Potency result in [1], in test [2], in test [4], in test [5], in test [9] and in test [6] was “inactive” throughout. Also, the Potency result in [7] and in [8] was “inactive” in each case. In addition, the result in test [3] was inactive.

Regarding `O=c1[nH]c(=O)n([C@H]2C[C@H](O)[C@@H](CO)O2)cc1Br`, the Potency result in [1], in test [2], in test [9], in [6], in test [7] and in test [8] was “inactive” throughout. Further, the result in [3] and in test [10] was inactive.

For `c1ccc2scnc2c1`, the Potency entry in [1], in test [2], in test [4], in test [5], in test [9] and in test [6] was “inactive” throughout. The Potency result in test [7] and in test [8] was “inactive” in each case. Moreover, in [3], the molecule was called inactive.

As to `CC(=O)OCC(=O)[C@@]12N=C(C)O[C@@H]1C[C@H]1[C@@H]3CCC4=CC(=O)C=C[C@]4(C)[C@H]3[C@@H](O)C[C@@]12C`, the Potency entry in test [1], in test [2], in test [5], in test [9], in [6] and in test [7] was “inactive” throughout. Besides, the Potency entry in [8] was “inactive”. Besides, the result in [3] was inactive.

Turning to `O=C(O)c1ccccc1C(c1ccc(O)cc1)c1ccc(O)cc1`, the Potency entry in test [1], in test [2], in test [4], in test [5], in test [9] and in test [6] was “inactive” in each case. Besides, the Potency entry in [7] and in test [8] was “inactive” in each case. Further, the outcome in [3] was inactive.

Consider `CCCCOC(=O)COc1ccc(Cl)cc1Cl`, for which the Potency entry in test [1], in [2], in test [4], in test [5], in test [9] and in test [7] was “inactive” each time. The Potency entry in test [8] is “inactive”. Moreover, the result in test [3] was inactive. The Potency in [6] was 9.05 µM (active) and 10 µM (active).

For the molecule `O=C(O)c1cc(O)c(O)c(O)c1`, the Potency entry in test [1], in test [2], in [4], in [5], in [7] and in test [8] was “inactive” in each case. Also, the outcome in test [3] was inactive. Besides, the Potency in test [9] was 61.7 µM (active).

Consider `O=C=NCCCCCCN=C=O`, for which the Potency result in test [1], in [2], in [4], in test [5], in [9] and in [6] was “inactive” in each case. In addition, the Potency result in [7] and in test [8] was “inactive” throughout. For the same molecule, in test [3], the molecule was classed as inactive.

For `O=C1CCC(N2C(=O)c3ccccc3C2=O)C(=O)N1` (configuration not stated), the Potency entry in test [1], in [2], in test [4], in test [5], in [9] and in test [6] was “inactive” in each case. Moreover, the Potency result in [7] and in [8] was “inactive” in each case. The molecule was called inactive in test [3] and in [10].

For the molecule `CC(O)COCC(C)O` (configuration not stated), the Potency entry in test [1], in [2], in test [9], in test [6], in test [7] and in test [8] was “inactive” throughout. Further, in test [3], the outcome was inactive.

Turning to `CC(C)(N)CO`, the Potency entry in test [1], in [2], in [9], in [6], in [7] and in test [8] was “inactive” each time. In addition, the molecule was called inactive in test [3].

Regarding `O=S1(=O)CC=CC1`, the Potency result in test [1], in [2], in test [4], in test [5], in test [9] and in test [6] was “inactive” each time. Moreover, the Potency result in [7] and in [8] was “inactive” throughout.

On to `O=c1[nH]c(=O)n([C@H]2CCCO2)cc1F`, for which the Potency in test [1] was 17.4 µM (active) and inactive. The Potency entry in [2], in test [4], in [5], in [9], in test [6] and in [7] was “inactive” in each case. The Potency entry in test [8] is “inactive”.

`CCCCCCCCCC`: the Potency result in test [1], in test [2], in [9], in test [6], in test [7] and in test [8] was “inactive” in each case. Moreover, the result in [3] was inactive.

In the case of `O=[N+]([O-])c1ccc(/C=C/c2ccc([N+](=O)[O-])cc2S(=O)(=O)O)c(S(=O)(=O)O)c1`, the Potency result in test [1], in [2], in test [9], in test [6], in test [7] and in test [8] was “inactive” throughout. Moreover, the call in test [3] was inactive.

Regarding `CN(C)CCOCCN(C)C`, the Potency entry in [1], in [2], in test [9], in test [6], in test [7] and in test [8] was “inactive” throughout. Besides, the outcome in [3] was inactive.

Take `CCCCCC(N)=O`: the Potency entry in test [1], in test [2], in [9], in test [6], in test [7] and in test [8] was “inactive” each time. The result in [3] was inactive.

In the case of `C[Si](O[Si](C)(C)C)O[Si](C)(C)C`, the Potency result in test [1], in test [2], in [9], in test [6], in test [7] and in test [8] was “inactive” throughout. The molecule was classed as inactive in test [3].

For the molecule `CCCCCCCC(=O)OC`, the Potency result in test [1], in [2], in test [9], in test [6], in test [7] and in test [8] was “inactive” throughout. Besides, the call in [3] was inactive.

As to `C[C@H]1C[C@H]2[C@@H]3CCC4=CC(=O)C=C[C@]4(C)[C@@]3(F)[C@@H](O)C[C@]2(C)[C@@]1(O)C(=O)CO`, the Potency result in test [1], in [2], in [9], in [7] and in test [8] was “inactive” each time. Besides, the molecule was classed as inactive in test [3].

With `O=S(=O)(O)c1ccc2ccccc2c1`, the Potency in [1] is 11 µM (active). Further, the Potency result in test [2], in [9], in test [6], in [7] and in [8] was “inactive” each time. The result in test [3] was inactive.

In the case of `OCC(CO)(CBr)CBr`, the Potency entry in [1], in test [2], in test [4], in test [5], in [9] and in test [6] was “inactive” each time. The Potency result in test [7] and in [8] was “inactive” throughout.

Regarding `O=C(O)c1ccc(C(=O)O)cc1`, the Potency entry in [1], in [2], in [9], in test [6], in [7] and in [8] was “inactive” each time. Besides, the outcome in test [3] was inactive.

Regarding `C=C(C)C(=O)Nc1ccc(Cl)c(Cl)c1`, the Potency result in test [1], in test [2], in test [9], in test [6], in test [7] and in test [8] was “inactive” throughout. In addition, in test [3], the molecule was classed as inactive.

As to `O=C(CC(C(=O)OC1CCCCC1)S(=O)(=O)O)OC1CCCCC1` (configuration not stated), the Potency result in test [1], in test [2], in test [4], in test [5], in [9] and in [6] was “inactive” each time. Also, the Potency entry in [7] and in test [8] was “inactive” throughout.

On to `Cc1cccc(O)c1`, for which the Potency entry in test [1], in test [2], in [9], in test [6], in test [7] and in [8] was “inactive” in each case. Further, in [3], the molecule was classed as inactive.
